CF NFkB inh: blocks PAF-induced NF-kB reporter in cystic fibrosis cells. KKLEB NF-kB-GFP reporter, GFP fluorescence overnight. inhibition, % at 5 µM. 0.86% of 360,000 active;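 active = at least 50% inhibition at 5 µM, scaled per plate between neutral and stimulator controls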;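 note: PAF is a Pseudomonas aeruginosa culture filtrate used as stimulus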
ABHD5-PLIN5 inh: blocks binding of human ABHD5 to perilipin-5; Q00G26+Q8WTS1; Split G. princeps luciferase complementation, luminescence, 4 h; inhibition, % at 4 µM; 0.78% of 360,000 active;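 active = inhibition above the mean inhibition across every tested compound plus 3 SD, cut at about 22% in these data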
Target sequence (Q00G26 whole entry, looked up): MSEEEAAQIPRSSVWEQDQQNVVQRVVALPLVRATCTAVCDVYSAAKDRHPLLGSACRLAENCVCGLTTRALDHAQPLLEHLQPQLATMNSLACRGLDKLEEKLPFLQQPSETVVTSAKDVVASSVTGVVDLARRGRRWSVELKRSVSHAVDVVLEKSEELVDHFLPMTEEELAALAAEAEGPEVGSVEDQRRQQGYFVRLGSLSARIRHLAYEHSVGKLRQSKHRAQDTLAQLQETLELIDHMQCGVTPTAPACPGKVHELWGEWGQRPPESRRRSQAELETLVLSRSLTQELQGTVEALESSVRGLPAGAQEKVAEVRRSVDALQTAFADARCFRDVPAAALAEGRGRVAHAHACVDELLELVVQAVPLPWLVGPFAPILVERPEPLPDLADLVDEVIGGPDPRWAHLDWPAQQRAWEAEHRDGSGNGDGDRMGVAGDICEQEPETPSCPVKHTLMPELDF
Target sequence (Q8WTS1 whole entry, looked up): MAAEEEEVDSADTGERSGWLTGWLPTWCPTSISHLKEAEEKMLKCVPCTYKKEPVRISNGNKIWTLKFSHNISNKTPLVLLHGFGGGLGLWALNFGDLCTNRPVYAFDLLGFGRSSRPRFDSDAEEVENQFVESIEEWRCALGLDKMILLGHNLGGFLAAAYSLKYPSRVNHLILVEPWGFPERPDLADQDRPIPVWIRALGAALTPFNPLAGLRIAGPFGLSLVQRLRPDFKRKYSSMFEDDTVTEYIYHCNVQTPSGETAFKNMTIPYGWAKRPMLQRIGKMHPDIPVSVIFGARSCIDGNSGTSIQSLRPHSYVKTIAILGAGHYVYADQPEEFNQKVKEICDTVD
HIF-2a inh: blocks HIF-2a reporter activity; 786-0 RCC cells HIF-2a reporter, luciferase luminescence, overnight; inhibition, % at 18.8 µM; 0.72% of 360,000 active;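 active = inhibition of the luminescence signal of 40% or more relative to plate controls, in a single-dose primary screen at 18.75 µM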
Peg3 prom inh: Peg3 promoter activity inhibition; HeLa PEG-Prom luciferase reporter, luminescence, overnight; inhibition, % at 20 µM; 1.7% of 360,000 active;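 active = inhibition of at least 50% at 20 µM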
Mdm2 MdmX PPI: human Mdm2/MdmX binding inhibition; O15151+Q00987; SaOS-2 split-luciferase Mdm2/MdmX complementation, luminescence; inhibition, % at 8 µM; 3% of 330,000 active; AID 485346;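 active = inhibition of at least 50% at 8 µM in the primary screen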
KKLEB tox: counter-screen for CF NF-kB inhibitors: cytotoxicity | KKLEB CF airway cells viability, ATPlite luminescence, overnight; hits give low values; cells stimulated with P. aeruginosa culture filtrate | activity change (cytotoxicity), % at 5 µM | AID 602141 | 0.36% of 360,000 active;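 active = corrected activity change at or below -50% at 5 µM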
Mdm2-MdmX conf: human Mdm2/MdmX binding inhibition, confirmed | shares compounds with Mdm2 MdmX PPI | luminescent assay | inhibition, % at 8 µM | 55% of 10,000 active; in the data active = inhibition above about 40%
Full FLuc ctr: inhibits full-length luciferase, flagging false Mdm2/MdmX hits; shares compounds with Mdm2 MdmX PPI; SaOS-2 full-length luciferase counterscreen, luminescence; inhibition, % at 8 µM; AID 504607; 77% of 6,200 active;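 active = mean inhibition at 8 µM reaching about 37%, which flags the compound as non-specific, limit read from the data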;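 note: p53-null SaOS-2 cells with luciferase driven by a doxycycline-inducible promoter; compound on cells about two nights before reading with doxycycline added after day one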
Each line names hits and unclear results; the compound was inactive in the other large screens (follow-up assays come after a bar, where shown); ! = not confirmed by another sample. An excerpt weighted towards active compounds, which were near 4.6% of everything screened.

O=C(CCN1C(=O)/C(=C/c2ccccc2Cl)SC1=S)Nc1ccccc1C(=O)O	none
CCCC(=O)N1CCN(c2ccc(NC(=O)c3cc4ccccc4o3)cc2Cl)CC1	Peg3 prom inh 104, Mdm2 MdmX PPI 100 | Mdm2-MdmX conf 59 | Full FLuc ctr inactive
Cc1ccc(NC(=O)NC(=O)COC(=O)c2ccc(O)cc2O)c(C)c1	none (no result: Mdm2 MdmX PPI)
CCCc1cc(-c2ccc(O)c(OCC)c2)c(C#N)c(N)n1	none
CCCCNC(=O)c1ccc(Cc2cn(C)c3ccccc23)nc1	none (no result: Mdm2 MdmX PPI)
CCOc1cc(N2CCOCC2)c(OCC)cc1NC(=O)CN1C(=O)N(C)C2(CCCCC2)C1=O	none
COc1ccc(C(C)(C)C)cc1NC(=O)c1[nH]c(C)c(C(C)=O)c1C	Mdm2 MdmX PPI 54 | Mdm2-MdmX conf inactive
CC1=C(C(=O)N2CCCCCC2)CC(CC(=O)NC2CCCCC2)C(=O)N1Cc1ccc(C(C)(C)C)cc1 (configuration not stated)	none (no result: Mdm2 MdmX PPI)
CCOC(=O)/C=c1\s/c(=C\c2ccccc2C)c(=O)n1CC(=O)NCc1ccc2c(c1)OCO2	Mdm2 MdmX PPI 92.1, KKLEB tox -58.4 | Mdm2-MdmX conf 67.5 | Full FLuc ctr 44.1
CCN(CCNC(=O)C1CCN(Cc2nc(-c3ccc(Cl)cc3)oc2C)CC1)c1ccccc1	Mdm2 MdmX PPI 51 | Mdm2-MdmX conf 54 | Full FLuc ctr 48
CCOc1ccc(N2C(=O)CC(Sc3nc4ccc(OCC)cc4s3)C2=O)cc1 (configuration not stated)	none
COC(=O)c1[nH]c2ccc(C)cc2c1NC(=O)C(C)N1CCN(C2CCCCC2)CC1 (configuration not stated)	Mdm2 MdmX PPI 53 | Mdm2-MdmX conf inactive
CCOc1cc(/C=N/NC(=O)N/N=C/c2ccc(O)c(OCC)c2)ccc1O	Mdm2 MdmX PPI 60 (no result: CF NFkB inh, ABHD5-PLIN5 inh, HIF-2a inh, Peg3 prom inh, KKLEB tox) | Mdm2-MdmX conf 49 | Full FLuc ctr 81
CCOc1nc2cnccc2n(CC(=O)Nc2ccc(C)c(C)c2)c1=O	none
COc1ccc(/C=N\NC(=O)c2ccccc2OC)cc1COc1c(F)c(F)c(F)c(F)c1F	none
CCc1cccc2c1Sc1ccccc1CC2N1CCNCC1 (configuration not stated)	Peg3 prom inh 111.3, Mdm2 MdmX PPI 71.2 | Mdm2-MdmX conf inactive
CC(=O)NC1C(=O)N(Cc2ccccc2)c2ccc(Br)cc21 (configuration not stated)	Mdm2 MdmX PPI 75 | Mdm2-MdmX conf 42 | Full FLuc ctr 49
CCn1cc(CNC(=O)C2CCC(=O)N(Cc3ccc(Cl)cc3)C2)cn1 (configuration not stated)	none
COc1cccc(C(=O)NNC2=C(C(=O)C(F)(F)F)CCC2)c1	none
COc1ccc2c(c1)O[C@H](c1ccc3c(c1)OCO3)[C@@H](O)C2=O	Mdm2 MdmX PPI 50 | Mdm2-MdmX conf inactive
c1ccc(CNc2ncnc3c2cnn3Cc2ccccc2)cc1	Mdm2 MdmX PPI 58 | Mdm2-MdmX conf 55 | Full FLuc ctr 70
COc1ccc(Nc2nc(N3CCCC3)nc3ccccc23)c(OC)c1	Mdm2 MdmX PPI 54 | Mdm2-MdmX conf inactive
O=C1C(=Cc2ccc(Cl)cc2)Cc2ccccc21	none (no result: CF NFkB inh, Peg3 prom inh, Mdm2 MdmX PPI, KKLEB tox)
Cc1cc(Cl)ccc1C(O)c1ncc(-c2ccc(Cl)cc2)[nH]1 (configuration not stated)	none (no result: Mdm2 MdmX PPI)
COC(=O)c1cc2ccccc2c([N+](=O)[O-])c1O	none (no result: Mdm2 MdmX PPI)
COc1ccc(-c2c(N)cnc(C(=O)O)c2C)c(OCc2ccccc2)c1OC	none (no result: Mdm2 MdmX PPI)
COc1ccc(-c2cc(C(F)(F)F)nc(-n3ccnc3C)n2)cc1	Mdm2 MdmX PPI 55 | Mdm2-MdmX conf inactive
CCNC(C(=O)c1c[nH]c2c(CC)cccc12)c1ccccc1 (configuration not stated)	none
Cc1ccc(S(=O)(=O)Nc2ccc3c(c2)C(=O)N([C@H](C)CO)C[C@H](C)[C@@H](CN(C)Cc2ccc(-c4ccccc4)cc2)O3)cc1	Mdm2 MdmX PPI 77 | Mdm2-MdmX conf inactive
CCOC(=O)N1CCN(C(=O)c2ccc(Cn3c(=S)[nH]c4ccc(Br)cc4c3=O)cc2)CC1	Mdm2 MdmX PPI 55 | Mdm2-MdmX conf inactive
CC[C@@]1(c2ccccc2OC)C(=O)N(C(=O)OC)N1C(=O)OC	none
O=C(O)COc1ccc(/C=C2/SC(=S)N(Cc3ccccc3)C2=O)cc1	none
C[C@H]1CN([C@@H](C)CO)C(=O)CCCn2nncc2CO[C@H]1CN(C)S(=O)(=O)c1ccc2c(c1)OCCCO2	none (no result: Mdm2 MdmX PPI)
CSCCC(c1nc2ccccc2[nH]1)n1c(/C=C/c2ccc(F)c(F)c2)nc2ccccc21 (configuration not stated)	none (no result: CF NFkB inh, Peg3 prom inh, Mdm2 MdmX PPI, KKLEB tox)
O=C(NNc1ccccc1[N+](=O)[O-])Nc1ccc(Cl)c(Cl)c1	Mdm2 MdmX PPI 86.7 | Mdm2-MdmX conf 79.8 | Full FLuc ctr 40.5
COc1ccc(C(CCNCc2ccc(OC(C)C)cc2)C(C)C)cc1 (configuration not stated)	Mdm2 MdmX PPI 85 | Mdm2-MdmX conf inactive | Full FLuc ctr 71
N=c1c(-c2nc3ccccc3[nH]2)cc(C(=O)c2ccco2)nn1-c1ccccc1	none
CCN(C(=O)COC(=O)COc1ccccc1Cl)c1c(N)n(Cc2ccccc2)c(=O)[nH]c1=O	none
CN1CCN(C(=O)c2ccc3c(c2)NC(=O)/C(=C/c2ccccc2)S3)CC1	none
CC(C)(C)OC(=O)NCCCCCc1cn([C@@H](CO)C(=O)NCCCCCCCCCCC(=O)N2CCN(C(=O)OC(C)(C)C)CC2)nn1	Peg3 prom inh 93, Mdm2 MdmX PPI 62 | Mdm2-MdmX conf inactive
FC(F)(F)c1ccc(CN2C[C@@H]3C(c4ccc(C(F)(F)F)cc4)C4(c5cccnc5)CC3(C4)[C@H]2c2ccccc2)cc1 (some centres not stated)	Mdm2 MdmX PPI 65 | Mdm2-MdmX conf inactive
Cc1ccc(CCNC(=O)CSCc2ccc(F)cc2)cc1	none
COc1ccc2cc(C)c(SCC(=O)Nc3cc(C)on3)nc2c1	none | Mdm2-MdmX conf inactive
COc1ccc2c(c1)-c1c(sn(-c3ccccc3)c1=S)C(C)(C)N2	none
O=C(Nc1nc2ccccc2[nH]1)c1ccc(F)cc1	none
S=C(NCCNCc1ccccc1)NC1CCCCC1	Mdm2 MdmX PPI 51 (no result: CF NFkB inh, ABHD5-PLIN5 inh, HIF-2a inh, Peg3 prom inh, KKLEB tox) | Mdm2-MdmX conf inactive
O=C(C=Cc1ccc2c(c1)OCO2)c1ccccc1	none (no result: Mdm2 MdmX PPI)
N=c1c(-c2nc3ccccc3[nH]2)cc(C(=O)c2cccs2)nn1-c1ccccc1	Mdm2 MdmX PPI 56.0 | Mdm2-MdmX conf inactive | Full FLuc ctr 58.7
CCCCCCCCCCOC(=O)Cn1c(COc2ccc(OC)cc2)[n+](C)c2ccccc21	Peg3 prom inh 105, Mdm2 MdmX PPI 85 | Mdm2-MdmX conf 76 | Full FLuc ctr inactive
COc1ccc(C=NNc2ccc([N+](=O)[O-])cc2S(=O)(=O)Nc2ccccc2C(=O)O)cc1OC	none
